# Measured values from PubChem BioAssay (EPA / NIEHS).
# Results filed as inconclusive are left out. The source made the active and inactive calls. Rule for the calls: active = hit-call score of the fitted dose curve at least 0.9, where 1 is the maximum; inconclusive = response in the unintended direction; inactive = score below 0.9.
# Columns and labels:
# [1] = ACEA_ER_AUC_viability: ACEA Biosciences xCELLigence Real-Time Cell Analysis on Estrogen Receptor Agonism for Viability (AID 2283782);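 note: hit means loss of impedance signal meaning reduced cell growth or viability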
# Method in brief: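 Viability endpoint: reduced impedance area under the curve relative to DMSO, recorded by real-time electrode sensing over ~80 h of continuous exposure. Duplicate plates of T47D in hormone-depleted medium; eight concentrations, 1:4 dilutions, 100 uM maximum.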
# [2] = ACEA_AR_antagonist_AUC_viability: ACEA Biosciences xCELLigence Real-Time Cell Analysis on Androgen Receptor Antagonism for Viability (AID 2283776);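 note: 22Rv1 human prostate cancer cells growing on impedance electrode plates; area under impedance growth curve at 80 h after dosing as viability; hits lower the growth signal relative to DMSO meaning cytotoxicity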
# Method in brief: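 22Rv1 prostate cells, continuous dosing up to 100 uM final (0.5% DMSO max), duplicate plates. Growth measured by impedance; AUC at 80 h, loss of signal vs DMSO.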
# AR (gene 367) [3] = biological target: AR (gene 367) (UniProt P10275); assay: ACEA_AR_agonist_80hr: ACEA Biosciences xCELLigence Real-Time Cell Analysis on Androgen Receptor Agonism for Proliferation (AID 2283783);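 note: hits increase impedance growth signal above DMSO baseline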
# AR (gene 367), sequence (P10275 whole entry, looked up): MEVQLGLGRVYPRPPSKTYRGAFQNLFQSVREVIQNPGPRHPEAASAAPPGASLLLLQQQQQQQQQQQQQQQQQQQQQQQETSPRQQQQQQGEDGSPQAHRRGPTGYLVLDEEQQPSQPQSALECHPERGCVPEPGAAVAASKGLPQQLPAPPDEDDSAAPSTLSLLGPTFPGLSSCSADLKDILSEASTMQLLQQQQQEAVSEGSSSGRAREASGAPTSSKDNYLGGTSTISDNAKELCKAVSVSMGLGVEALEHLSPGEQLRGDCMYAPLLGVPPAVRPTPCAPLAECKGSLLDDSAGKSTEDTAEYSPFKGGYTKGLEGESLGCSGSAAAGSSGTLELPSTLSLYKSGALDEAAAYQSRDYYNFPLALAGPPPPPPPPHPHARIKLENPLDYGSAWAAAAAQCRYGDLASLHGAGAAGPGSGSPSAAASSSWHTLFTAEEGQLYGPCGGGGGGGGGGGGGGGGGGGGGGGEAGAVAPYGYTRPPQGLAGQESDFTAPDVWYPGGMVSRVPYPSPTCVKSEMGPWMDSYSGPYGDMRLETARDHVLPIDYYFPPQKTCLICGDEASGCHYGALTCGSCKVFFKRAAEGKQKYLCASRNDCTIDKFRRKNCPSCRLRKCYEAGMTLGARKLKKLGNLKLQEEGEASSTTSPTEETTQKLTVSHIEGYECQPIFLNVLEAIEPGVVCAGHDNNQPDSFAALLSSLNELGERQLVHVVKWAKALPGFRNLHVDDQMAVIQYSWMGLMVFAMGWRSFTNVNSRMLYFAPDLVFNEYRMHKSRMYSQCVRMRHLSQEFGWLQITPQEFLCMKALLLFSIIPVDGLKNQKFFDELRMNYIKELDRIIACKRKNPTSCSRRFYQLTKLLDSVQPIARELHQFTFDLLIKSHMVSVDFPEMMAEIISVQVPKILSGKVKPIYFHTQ
# Method in brief: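 Eight concentrations, 1:4 serial dilution from a 100 uM final top, in biological duplicate. Impedance-based real-time growth of 22Rv1 cells after overnight baseline, recorded hourly and read at 80 hours. Controls: testosterone, MG132, assay media.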
# AR (gene 367) [4] = biological target: AR (gene 367) (UniProt P10275); assay: ACEA_AR_antagonist_80hr: ACEA Biosciences xCELLigence Real-Time Cell Analysis on Androgen Receptor Antagonism for Proliferation (AID 2283787);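 note: 22Rv1 human prostate cancer cells with growth followed by electrical impedance; hits lower the impedance growth signal relative to DMSO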
# Method in brief: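 Impedance-based real-time growth of 22Rv1 prostate cells, read 80 h after dosing. Eight concentrations, 1:4 series, top 100 uM final (0.5% DMSO), n = 2; signal decrease scored against DMSO.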
# [5] = ACEA_AR_agonist_AUC_viability: ACEA Biosciences xCELLigence Real-Time Cell Analysis on Androgen Receptor Agonism for Viability (AID 2283775)
# Method in brief: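 Viability endpoint from xCELLigence impedance in 22Rv1 prostate cells at 80 h. Eight-point series, 100 uM maximum final.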
# [6] = ATG_M_06_XSP2: Attagene TRANS-FACTORIAL Multi-Species (XSP2) HepG2 Assay for M06 Transcription Factor (Internal Marker) (AID 2283811);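 note: internal background marker reporter mRNA measured by RT-PCR and capillary electrophoresis; hits are increases in signal above the DMSO baseline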
# Method in brief: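 Internal-marker reporter transcript, quantified by RT-PCR, 6-FAM labelling, HpaI digestion and capillary electrophoresis, 24 hours after dosing transfected HepG2 cells with 3 nM 6-alpha-fluorotestosterone and 1.5 nM norgestrel present; DMSO baseline.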
# [7] = biological target: zebrafish Estrogen Receptor (ESR1), esr1 (gene 259252) (UniProt P57717); assay: ATG_zfER1_XSP1: Attagene TRANS-FACTORIAL Multi-Species (XSP1) HepG2 Assay for zebrafish Estrogen Receptor (ESR1) (AID 2283772)
# zebrafish Estrogen Receptor (ESR1), esr1 (gene 259252), sequence (P57717 whole entry, looked up, the tested form may be a part): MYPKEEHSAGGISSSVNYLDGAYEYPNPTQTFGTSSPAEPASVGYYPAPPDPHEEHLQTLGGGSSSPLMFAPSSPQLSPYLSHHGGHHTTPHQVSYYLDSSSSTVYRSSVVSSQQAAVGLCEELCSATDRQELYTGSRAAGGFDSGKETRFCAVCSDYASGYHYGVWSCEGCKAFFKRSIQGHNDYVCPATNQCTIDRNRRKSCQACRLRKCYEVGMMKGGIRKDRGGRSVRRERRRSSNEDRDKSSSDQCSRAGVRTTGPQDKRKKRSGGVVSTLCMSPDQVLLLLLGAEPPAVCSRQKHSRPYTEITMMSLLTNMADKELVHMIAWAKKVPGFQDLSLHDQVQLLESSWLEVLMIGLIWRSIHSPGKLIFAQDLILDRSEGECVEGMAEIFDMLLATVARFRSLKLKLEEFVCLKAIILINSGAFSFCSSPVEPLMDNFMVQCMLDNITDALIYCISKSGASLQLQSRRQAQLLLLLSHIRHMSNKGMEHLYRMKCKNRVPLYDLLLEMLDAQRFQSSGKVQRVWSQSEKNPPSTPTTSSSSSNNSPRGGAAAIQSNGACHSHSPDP
# Method in brief: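 Reporter mRNA induction, gauged via RT-PCR/capillary electrophoresis fluorescence relative to DMSO controls, in HepG2 cells transiently carrying GAL4-UAS reporter units; 24 h dosing.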
# [8] = tested on: zebrafish Estrogen Receptor (ESR2B), gene 317733; assay: ATG_zfER2b_XSP1: Attagene TRANS-FACTORIAL Multi-Species (XSP1) HepG2 Assay for zebrafish Estrogen Receptor (ESR2B) (AID 2283773)
# Method in brief: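 Medium contained 3 nM 6-alpha-fluorotestosterone. Reporter mRNA induction by exogenous zebrafish ER2b-Gal4 chimera was read 24 h post-dose in transiently transfected HepG2 cells, using RT-PCR, fluorescent labelling, HpaI digestion and capillary electrophoresis.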
# [9] = tested on: frog Estrogen Receptor (ESR2), gene 100174814; assay: ATG_frER2_XSP1: Attagene TRANS-FACTORIAL Multi-Species (XSP1) HepG2 Assay for frog Estrogen Receptor (ESR2) (AID 2283774)
# Method in brief: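 Reporter mRNA from a multiplexed TRANS system, measured by RT-PCR with fluorescent labelling and capillary electrophoresis, 24 hours after chemical exposure. Human HepG2 liver cells carried exogenous frog ER-Gal4 chimera; medium included 3 nM 6-alpha-fluorotestosterone; increases versus DMSO analysed.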
# [10] = tested on: frog Estrogen Receptor (ESR1), gene 398734; assay: ATG_frER1_XSP1: Attagene TRANS-FACTORIAL Multi-Species (XSP1) HepG2 Assay for frog Estrogen Receptor (ESR1) (AID 2283777)
# Method in brief: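 HepG2 cells transiently transfected with GAL4-UAS reporter units and frog ER–Gal4 chimera were dosed for 24 h with 3 nM 6-alpha-fluorotestosterone present. Reporter mRNA was measured by RT-PCR and capillary electrophoresis; gain of signal fitted versus DMSO.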
# [11] = tested on: zebrafish Estrogen Receptor (ESR2A), gene 317734; assay: ATG_zfER2a_XSP1: Attagene TRANS-FACTORIAL Multi-Species (XSP1) HepG2 Assay for zebrafish Estrogen Receptor (ESR2A) (AID 2283778)
# Method in brief: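 Reporter transcripts were quantified by RT-PCR, 6-FAM labelling, HpaI digestion and capillary electrophoresis after 24 h dosing. The cells were HepG2 transiently carrying a zebrafish ER2a–Gal4 construct plus multiplexed UAS reporters; medium contained 3 nM 6-alpha-fluorotestosterone.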
# [12] = biological target: chicken Estrogen Receptor (ESR1), ESR1 (gene 396099) (UniProt P06212); assay: ATG_chERa_XSP1: Attagene TRANS-FACTORIAL Multi-Species (XSP1) HepG2 Assay for chicken Estrogen Receptor (ESR1) (AID 2283779)
# chicken Estrogen Receptor (ESR1), ESR1 (gene 396099), sequence (P06212 whole entry, looked up, the tested form may be a part): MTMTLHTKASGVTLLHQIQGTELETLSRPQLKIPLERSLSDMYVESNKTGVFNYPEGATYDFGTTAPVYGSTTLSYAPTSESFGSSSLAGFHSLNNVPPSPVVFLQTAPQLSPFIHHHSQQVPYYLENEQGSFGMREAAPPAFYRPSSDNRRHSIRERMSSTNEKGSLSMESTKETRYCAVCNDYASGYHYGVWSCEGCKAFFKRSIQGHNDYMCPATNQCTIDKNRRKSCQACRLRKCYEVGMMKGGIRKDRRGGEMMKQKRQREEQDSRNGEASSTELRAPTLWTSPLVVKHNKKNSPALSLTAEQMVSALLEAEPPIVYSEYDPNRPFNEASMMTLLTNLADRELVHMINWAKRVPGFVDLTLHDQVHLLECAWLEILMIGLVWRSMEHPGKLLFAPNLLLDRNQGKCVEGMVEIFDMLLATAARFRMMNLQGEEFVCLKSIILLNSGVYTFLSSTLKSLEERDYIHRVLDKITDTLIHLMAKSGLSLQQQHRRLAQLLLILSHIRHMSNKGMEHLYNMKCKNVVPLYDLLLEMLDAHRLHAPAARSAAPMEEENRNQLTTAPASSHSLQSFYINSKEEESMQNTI
# Method in brief: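 Trans-activation of an exogenous chicken ERα–Gal4 chimera read as reporter transcript (RT-PCR, fluorescent labeling, capillary electrophoresis) after 24 h compound exposure of transfected HepG2; medium held 3 nM 6-alpha-fluorotestosterone. Positive-direction fit against DMSO.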
# [13] = biological target: Estrogen receptor (Homo sapiens) (UniProt P03372); assay: ATG_hERa_XSP1: Attagene TRANS-FACTORIAL Multi-Species (XSP1) HepG2 Assay for human Estrogen Receptor (ESR1) (AID 2283780)
# Estrogen receptor (Homo sapiens), sequence (P03372 whole entry, looked up, the tested form may be a part): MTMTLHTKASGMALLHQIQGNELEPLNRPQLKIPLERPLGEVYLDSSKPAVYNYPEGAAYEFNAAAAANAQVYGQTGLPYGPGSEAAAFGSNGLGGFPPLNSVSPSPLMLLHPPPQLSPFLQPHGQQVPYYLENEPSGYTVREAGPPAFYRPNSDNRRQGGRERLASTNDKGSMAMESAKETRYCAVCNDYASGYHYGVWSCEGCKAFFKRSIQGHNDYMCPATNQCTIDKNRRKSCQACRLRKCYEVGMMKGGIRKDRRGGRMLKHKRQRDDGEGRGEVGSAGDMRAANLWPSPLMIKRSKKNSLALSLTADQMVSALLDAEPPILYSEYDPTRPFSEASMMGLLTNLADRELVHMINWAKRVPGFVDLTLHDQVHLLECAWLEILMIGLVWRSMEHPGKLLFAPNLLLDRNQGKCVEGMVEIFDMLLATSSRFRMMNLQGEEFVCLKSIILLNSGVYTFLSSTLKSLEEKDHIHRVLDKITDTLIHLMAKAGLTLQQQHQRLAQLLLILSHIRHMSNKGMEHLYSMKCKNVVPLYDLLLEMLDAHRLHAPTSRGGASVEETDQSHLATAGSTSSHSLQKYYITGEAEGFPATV
# Method in brief: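 Reporter transcripts from multiplexed GAL4-UAS units driven by NR-Gal4 chimeras in transiently transfected HepG2 were measured by RT-PCR with capillary electrophoresis 24 h post-dose, with 3 nM 6-alpha-fluorotestosterone present; gain-of-signal relative to DMSO.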
# [14] = tested on: turtle Estrogen Receptor (ESR1), gene 101933533; assay: ATG_trERa_XSP1: Attagene TRANS-FACTORIAL Multi-Species (XSP1) HepG2 Assay for turtle Estrogen Receptor (ESR1) (AID 2283781)
# Method in brief: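 Transactivation measured 24 h post-dose as reporter mRNA (RT-PCR, fluorescent capillary electrophoresis) from an NR-Gal4 turtle ER construct in HepG2. Medium included 3 nM 6-alpha-fluorotestosterone; increase over DMSO fitted.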
# [15] = biological target: Estrogen receptor beta (Homo sapiens) (UniProt Q92731); assay: ATG_hERb_XSP1: Attagene TRANS-FACTORIAL Multi-Species (XSP1) HepG2 Assay for human Estrogen Receptor (ESR2) (AID 2283788)
# Estrogen receptor beta (Homo sapiens), sequence (Q92731 whole entry, looked up, the tested form may be a part): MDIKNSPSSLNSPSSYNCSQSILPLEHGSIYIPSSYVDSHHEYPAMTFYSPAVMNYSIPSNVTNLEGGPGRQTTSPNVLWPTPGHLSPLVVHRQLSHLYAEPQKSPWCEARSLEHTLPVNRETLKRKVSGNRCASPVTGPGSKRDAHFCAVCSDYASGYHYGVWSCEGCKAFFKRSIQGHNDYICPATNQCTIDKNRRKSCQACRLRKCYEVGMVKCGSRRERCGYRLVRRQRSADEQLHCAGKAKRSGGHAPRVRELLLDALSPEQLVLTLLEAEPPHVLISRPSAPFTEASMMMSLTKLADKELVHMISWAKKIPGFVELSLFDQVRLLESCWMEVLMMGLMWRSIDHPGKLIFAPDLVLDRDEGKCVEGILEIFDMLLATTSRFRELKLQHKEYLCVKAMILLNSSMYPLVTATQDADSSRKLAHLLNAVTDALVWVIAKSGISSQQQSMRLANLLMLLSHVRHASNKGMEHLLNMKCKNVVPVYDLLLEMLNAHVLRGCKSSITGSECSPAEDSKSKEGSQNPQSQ
# Method in brief: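 HepG2 cells transiently transfected with multiplexed GAL4-UAS reporter units carrying chimeric human ERβ-Gal4; 24 h compound exposure with 3 nM 6-alpha-fluorotestosterone present. Reporter mRNA quantified by RT-PCR, FAM labelling and capillary electrophoresis; gain-of-signal fitted versus DMSO.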
# [16] = ATG_M_19_XSP1: Attagene TRANS-FACTORIAL Multi-Species (XSP1) HepG2 Assay for M19 Transcription Factor (Internal Marker) (AID 2283798)
# Method in brief: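 Readout is reporter mRNA induction quantified via RT-PCR, 6-FAM labeling, HpaI digestion and capillary electrophoresis, fitted in the positive direction versus DMSO baseline. Transfected HepG2 cells exposed 24 h, medium including 3 nM 6-alpha-fluorotestosterone.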
# [17] = tested on: zebrafish Peroxisome Proliferator-activated Receptor gamma (PPARg), gene 557037; assay: ATG_zfPPARg_XSP1: Attagene TRANS-FACTORIAL Multi-Species (XSP1) HepG2 Assay for zebrafish Peroxisome Proliferator-activated Receptor gamma (PPARg) (AID 2283801)
# Method in brief: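 Trans-activation readout of chimeric zebrafish PPARg–GAL4 in transiently transfected human HepG2 cells, 24 h chemical exposure (medium includes 3 nM 6-alpha-fluorotestosterone). Reporter transcripts measured by RT-PCR and capillary electrophoresis, fitted as gain over DMSO.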
# [18] = biological target: Nuclear receptor subfamily 1 group I member 2 (Mus musculus) (UniProt O54915); assay: ATG_mPXR_XSP1: Attagene TRANS-FACTORIAL Multi-Species (XSP1) HepG2 Assay for mouse Pregnane X Receptor (PXR) (AID 2283803)
# Nuclear receptor subfamily 1 group I member 2 (Mus musculus), sequence (O54915 whole entry, looked up, the tested form may be a part): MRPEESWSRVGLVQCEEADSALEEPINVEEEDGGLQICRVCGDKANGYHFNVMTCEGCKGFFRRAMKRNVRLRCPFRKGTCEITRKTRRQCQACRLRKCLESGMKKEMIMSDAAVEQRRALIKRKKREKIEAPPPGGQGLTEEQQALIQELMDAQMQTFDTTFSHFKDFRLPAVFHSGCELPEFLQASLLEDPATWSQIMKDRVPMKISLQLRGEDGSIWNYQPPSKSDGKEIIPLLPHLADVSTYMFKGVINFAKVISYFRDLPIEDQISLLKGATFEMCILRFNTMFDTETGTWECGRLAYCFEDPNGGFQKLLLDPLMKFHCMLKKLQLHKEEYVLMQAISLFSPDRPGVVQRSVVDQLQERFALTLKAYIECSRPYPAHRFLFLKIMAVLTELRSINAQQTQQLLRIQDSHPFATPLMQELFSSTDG
# Method in brief: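 Transiently transfected HepG2 cells expressing a receptor-Gal4 chimera drive a GAL4-UAS reporter; 3 nM 6-alpha-fluorotestosterone included. Reporter mRNA read 24 h post-dose by RT-PCR and capillary electrophoresis; gain of signal relative to DMSO.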
# [19] = tested on: turtle Thyroid Hormone Receptor, alpha (TRa), gene 101949057; assay: ATG_trTRa_XSP1: Attagene TRANS-FACTORIAL Multi-Species (XSP1) HepG2 Assay for turtle Thyroid Hormone Receptor, alpha (TRa) (AID 2283806)
# Method in brief: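 After 24 h chemical exposure, reporter transcripts were measured by RT-PCR with fluorescent primer extension, HpaI digestion and capillary electrophoresis. Cells were transiently transfected HepG2 expressing exogenous NR-Gal4 chimeras; medium contained 3 nM 6-alpha-fluorotestosterone; fitted upward relative to DMSO.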
# [20] = ATG_XTT_Cytotoxicity_XSP1: Cytotoxicity Assessment in the Attagene TRANS-FACTORIAL Multi-Species (XSP1) HepG2 Assay (AID 2283810)
# Method in brief: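 XTT viability readout taken at 24 hours post-dosing in HepG2 liver cells co-treated with 3 nM 6-alpha-fluorotestosterone. Signal loss relative to DMSO controls reflects cytotoxicity.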
smiles,measurement,setting,value
Oc1ccc(Nc2ccccc2)cc1,AC50,[1],25400 nM (active)
CN(C)Cc1ccccc1O,outcome,[2],inactive
same,outcome,AR (gene 367) [3],inactive
same,outcome,AR (gene 367) [4],inactive
CCCCCCC(C)OC(=O)CCCCC(=O)OC(C)CCCCCC (centres undefined),outcome,[2],inactive
same,outcome,AR (gene 367) [3],inactive
same,outcome,AR (gene 367) [4],inactive
CCCCCCOC(=O)c1ccccc1,outcome,[5],inactive
C#C[C@]1(O)CC[C@H]2[C@@H]3CCc4cc(OC)ccc4[C@H]3CC[C@@]21C,outcome,[5],inactive
same,outcome,[2],inactive
same,outcome,[6],inactive
Nc1ccc(Oc2cccc(Oc3ccc(N)cc3)c2)cc1,AC50,[1],64200 nM (active)
Nc1ccc([N+](=O)[O-])cc1O,outcome,[1],inactive
CNC(=S)NC,outcome,[5],inactive
same,outcome,[2],inactive
same,outcome,AR (gene 367) [3],inactive
same,outcome,AR (gene 367) [4],inactive
c1ccc(B(c2ccccc2)c2ccccc2)cc1,outcome,[5],inactive
same,outcome,[2],inactive
same,outcome,[6],inactive
CCCCCC=O,outcome,[1],inactive
CS(C)(=O)=O,outcome,[1],inactive
CC/C=C\CCOC(=O)c1ccccc1,AC50,[1],76700 nM (active)
O=C(O)C(F)(F)C(F)(F)C(F)(F)F,outcome,[1],inactive
Cc1cc(C)cc(O)c1,outcome,[2],inactive
C(=C(c1ccccc1)c1ccccc1)c1ccccc1,AC50,[7],272 nM (active)
same,AC50,[8],50.4 nM (active)
same,AC50,[9],24.9 nM (active)
same,outcome,[2],inactive
same,outcome,[10],inactive
same,outcome,[11],inactive
same,AC50,[12],198 nM (active)
same,AC50,[13],33.6 nM (active)
same,AC50,[14],20.8 nM (active)
same,AC50,[1],87100 nM (active)
same,AC50,[15],17 nM (active)
same,outcome,[16],inactive
same,outcome,[17],inactive
same,outcome,[18],inactive
same,outcome,[19],inactive
same,outcome,[20],inactive
same,outcome,[6],inactive
FC(F)(F)C(F)(F)C(F)(F)CI,outcome,[1],inactive
O=S(=O)(O)c1ccc2ccccc2c1,outcome,[5],inactive
same,outcome,[2],inactive
same,outcome,[1],inactive
O=C(OCCOCCOCCOC(=O)c1ccccc1)c1ccccc1,AC50,[2],195 nM (active)
same,outcome,[1],inactive
same,outcome,[6],inactive
